Assay results as given in the supplement of paper PMC10037445.
In all, about 2,900 compounds were measured (“NF-kB SEAP reporter activity, fold change vs agonist alone”: median about 0.99, highest 2% from about 2.6 on). The entries come from a sample that favours the highest values as a whole.

Assays:
RAW-Dual [1] = experiment: NF-kB SEAP reporter activity, fold change vs agonist alone; cytotoxicity flag (confluency mask): not cytotoxic; higher = enhanced NF-kB activity
Procedure, shortened: (§1)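 RAW-Dual macrophages were seeded in DMEM at 50,000 cells/well in 384-well plates, given 50 nL of library stock by pin tool, and given a PRR agonist 1 h later. Plates were held at 37 °C, 5% CO2 for 20 hours, after which supernatant was read for IRF by QuantiLuc luminescence and for NF-κB by QuantiBlue absorbance at 620 nm. Reporter activity is expressed as fold change over wells that received agonist alone. A well was called cytotoxic when IncuCyte confluency fell below 70% of agonist controls in both mask sets.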

RAW-Dual [2] = experiment: NF-kB SEAP reporter activity, fold change vs agonist alone; higher = enhanced NF-kB activity; conditions: library stock concentration (final ~1000-fold dilution): 10 mM, cytotoxicity flag (confluency mask): not cytotoxic
Procedure, shortened: as §1

[3] = agonist: ODN 1826 (TLR9) 0.5 ug/mL
[4] = agonist: Pam2CSK4 (TLR2/6) 0.1 ug/mL
[5] = agonist: Pam3CSK4 (TLR2/1) 0.1 ug/mL

SMILES | NF-kB SEAP reporter activity (RAW-Dual [1]; agonist: LPS (TLR4) 0.1 ug/mL) | NF-kB SEAP reporter activity (RAW-Dual [1]; [3]) | NF-kB SEAP reporter activity (RAW-Dual [1]; [4]) | NF-kB SEAP reporter activity (RAW-Dual [1]; [5]) | NF-kB SEAP reporter activity (RAW-Dual [2]; agonist: Imiquimod (TLR7) […]) | NF-kB SEAP reporter activity (RAW-Dual [2]; agonist: MPLA (TLR4) […])
CCNC(=O)Nc1ccc(-c2nc3c(c(N4CCOCC4C)n2)CCN(C2COC2)C3)cc1 (configuration not stated) (library stock concentration (final ~1000-fold dilution): 10 mM) | 0.974 | 0.705 | 0.395 | 0.411 |  | 
CCN(C)S(=O)(=O)Nc1ccc(F)c(C(=O)c2c[nH]c3ncc(-c4cnc(C5CC5)nc4)cc23)c1F (library stock concentration (final ~1000-fold dilution): 10 mM) | 3.3 | 1.55 | 0.469 | 0.764 |  | 
O=C(O)c1ccc(-c2c[nH]c3ncc(-c4ccccc4)cc23)cc1C1CCCC1 (library stock concentration (final ~1000-fold dilution): 10 mM) | 1.15 | 0.388 | 0.646 | 0.497 |  | 
CCNC(=O)Nc1ccc(-c2nc3c(c(N4CCOCC4C)n2)CCN(C2COC2)C3)cc1 (configuration not stated) |  |  |  |  | 0.771 | 1.23
CCCS(=O)(=O)Nc1ccc(F)c(C(=O)c2c[nH]c3ncc(Cl)cc23)c1F (library stock concentration (final ~1000-fold dilution): 10 mM) | 1.48 | 0.781 | 0.389 | 0.505 |  | 
CCN(C)S(=O)(=O)Nc1ccc(F)c(C(=O)c2c[nH]c3ncc(-c4cnc(C5CC5)nc4)cc23)c1F |  |  |  |  | 1.24 | 1.62
CCCS(=O)(=O)Nc1ccc(F)c(C(=O)c2c[nH]c3ncc(-c4ccc(Cl)cc4)cc23)c1F |  |  |  |  | 1.1 | 1.3
CCCS(=O)(=O)Nc1ccc(F)c(C(=O)c2c[nH]c3ncc(-c4ccc(Cl)cc4)cc23)c1F (library stock concentration (final ~1000-fold dilution): 10 mM) | 0.99 | 0.941 | 0.4 | 0.411 |  | 
CCCS(=O)(=O)Nc1ccc(F)c(C(=O)c2c[nH]c3ncc(Cl)cc23)c1F |  |  |  |  | 0.891 | 1.34
COc1ccc(F)c(F)c1C(=O)c1cnc(NC2CCN(S(C)(=O)=O)CC2)nc1N |  |  |  |  | 0.977 | 0.905
O=C(c1c(F)ccc(NS(=O)(=O)N2CCC(F)C2)c1F)c1c[nH]c2ncc(-c3cnc(C4CC4)nc3)cc12 (configuration not stated) (library stock concentration (final ~1000-fold dilution): 10 mM) | 3.62 | 1.42 | 0.526 | 0.5 |  | 
O=C(O)c1ccc(-c2c[nH]c3ncc(-c4ccccc4)cc23)cc1C1CCCC1 |  |  |  |  | 0.374 | 1.16
COc1ccc(F)c(F)c1C(=O)c1cnc(NC2CCN(S(C)(=O)=O)CC2)nc1N (library stock concentration (final ~1000-fold dilution): 10 mM) | 0.194 | 0.985 | 0.0957 | 1.16 |  | 
O=C(c1c(F)ccc(NS(=O)(=O)N2CCC(F)C2)c1F)c1c[nH]c2ncc(-c3cnc(C4CC4)nc3)cc12 (configuration not stated) |  |  |  |  | 1.12 | 1.52
